Screens (PubChem)
SENP8 block-1 = SENP8 protease inhibition; Q96LD8; purified SENP8, Z-RLRGG-aminoluciferin cleavage, luminescence; inhibition, % at 10 µM; actives 1.2% (n = 330,000); AID 2540; in the data active = inhibition above about 50%
Target sequence (Q96LD8 whole entry, looked up): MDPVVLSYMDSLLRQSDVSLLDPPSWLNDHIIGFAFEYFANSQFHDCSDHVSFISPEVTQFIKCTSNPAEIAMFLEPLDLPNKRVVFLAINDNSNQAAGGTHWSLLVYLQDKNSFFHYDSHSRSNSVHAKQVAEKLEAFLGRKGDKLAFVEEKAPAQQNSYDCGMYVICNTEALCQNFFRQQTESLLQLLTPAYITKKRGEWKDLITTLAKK
SENP6 inh = inhibitors of human SENP6 protease. Q9GZR1. Recombinant SENP6 catalytic domain, aminoluciferin luminescence. inhibition, % at 10 µM. actives 1.8% (n = 330,000);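 active = inhibition above about 50% at the single tested dose, limit read from the data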;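 note: plate controls were DMSO wells with enzyme for no effect and DMSO wells lacking enzyme for full effect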
Platelet DG rel = modulates dense granule release in human platelets; inhibition, %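 (compounds screened at 7.5 µM in platelet-rich plasma)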; actives 0.22% (n = 300,000); human platelet-rich plasma, SFLLRN dense granule ATP release, luminescence; AID 1663;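 active = mean replicate score, as percent of positive control, at or above 50; inconclusive = mean below 50 but at least one replicate at or above 50; inactive = mean and every replicate below 50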
HSP90 refold inh = HSP90 refolding inhibition in rabbit reticulocyte lysate. luciferase refolding luminescence, 3 h. inhibition, % at 5.6 µM. actives 0.91% (n = 290,000). AID 1789;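 active = inhibition above the screen-wide mean plus 3 SD, computed separately per campaign, cut at about 16% in these data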;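 note: 0% = DMSO wells and 100% = 60 µM geldanamycin wells; inhibitors lower the luminescence because luciferase stays unfolded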
SENP7 inh = SENP7 protease inhibition; recombinant SENP7, Z-RLRGG-aminoluciferin luminescence, 40 min; inhibition, % at 5 µM; actives 1.5% (n = 330,000); AID 434973;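 active = inhibition above about 50% at the single test dose, limit read from the data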;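 note: plate controls were DMSO with enzyme for no effect and no enzyme buffer wells for full effect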
SENP8 block-2 = inhibitors of human SENP8 protease; recombinant SENP8, Nedd8 substrate fluorescence; inhibition, % at 20 µM; actives 0.64% (n = 360,000); AID 602440; in the data active = inhibition mostly above about 40%, no sharp cut-off; inactive = mostly below about 27%
HSP90 confirm = HSP90 inhibition, confirmation assay; shares compounds with HSP90 refold inh; rabbit reticulocyte lysate, luciferase refolding luminescence, 3 h; inhibition, % at 5.9 µM; actives 64% (n = 2,300); AID 1846; in the data active = inhibition above about 18%;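 note: 0% = vehicle wells and 100% = reference inhibitor wells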
luciferase ctr = firefly luciferase inhibition, HSP90 counter-screen; shares compounds with HSP90 refold inh; purified native firefly luciferase, luminescence; inhibition, % at 5.9 µM; actives 48% (n = 2,300); AID 1847;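 active = inhibition above the mean inhibition of all tested sample wells plus 3 SD, cut at about 10% in these data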;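 note: 0% = DMSO with luciferase and 100% = wells lacking luciferase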
SENP8 confirm = human SENP8 inhibition, confirmed. shares compounds with SENP7 inh. Recombinant SENP8, Z-RLRGG-aminoluciferin luminescence, 60 min. inhibition, % at 12.5 µM. actives 40% (n = 6,200). AID 488912;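 active = mean inhibition across replicates above about 50%, limit read from the data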
SENP6 confirm = confirmation of human SENP6 protease inhibitors. shares compounds with SENP7 inh. actives 58% (n = 6,200). recombinant SENP6, Z-RLRGG-aminoluciferin luminescence. inhibition, % at 12.5 µM. AID 488915
SENP7 confirm = confirmation of human SENP7 protease inhibitors; shares compounds with SENP7 inh; recombinant SENP7, Z-RLRGG-aminoluciferin luminescence, 40 min; inhibition, % at 12.5 µM; actives 69% (n = 6,200)
Casp3 SENP sel = selectivity test for SENP inhibitors: human caspase-3 inhibition; purified caspase-3, Z-DEVD-aminoluciferin luminescence, 60 min; actives 60% (n = 6,200); AID 488918; inhibition, % at 12.5 µM; shares compounds with SENP7 inh;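 active = mean inhibition above about 50%, limit read from the data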;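 note: plate controls were enzyme with DMSO for no effect and wells without caspase-3 for full effect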
Target sequence (P42574 28-227 limits assumed): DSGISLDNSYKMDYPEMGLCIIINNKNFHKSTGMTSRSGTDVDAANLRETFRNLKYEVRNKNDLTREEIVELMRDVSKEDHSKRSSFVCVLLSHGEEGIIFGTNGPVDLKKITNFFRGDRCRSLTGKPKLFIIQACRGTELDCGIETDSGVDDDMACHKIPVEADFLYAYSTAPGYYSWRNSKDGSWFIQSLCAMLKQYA
SENP luc ctr = interferes with luciferase luminescence in SENP counter-screen; actives 39% (n = 6,200); Pre-incubated SENP8/Z-RLRGG-aminoluciferin, luciferase luminescence interference; inhibition, % at 12.5 µM; shares compounds with SENP7 inh;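 active = mean inhibition above about 50% when retested at one dose, limit read from the data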;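 note: plate controls were DMSO wells with completed reaction for no effect and substrate without enzyme for full effect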
* = called active by the depositor; ? = inconclusive; nt = no result given. Sampled rows, rich in hits. Any-hit rate of the full collection: about 2.8%.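 Rule for the calls, unless noted: active = mean inhibition above about 50% in the one-dose retest (limit read from the data); inactive = the rest.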

SMILES | SENP8 block-1 | SENP6 inh | Platelet DG rel | HSP90 refold inh | SENP7 inh | SENP8 block-2 | HSP90 confirm | luciferase ctr | SENP8 confirm | SENP6 confirm | SENP7 confirm | Casp3 SENP sel | SENP luc ctr
O=C1NC[C@@H](c2ccccc2)OC(=O)[C@@H](Cc2ccc(F)cc2)C/C=C\C[C@@H]1CC(=O)N(CCO)Cc1ccccc1 | 2 | -7 | nt | nt | 5 | 17 | nt | nt | nt | nt | nt | nt | nt
CCOc1ccc(OCC(=O)Nc2nccs2)cc1 | 95* | 97* | 69* | 54* | 98* | 18 | 77* | 70* | 97* | 97* | 102* | 98* | 88*
Cc1ccc(NC(=O)COC(=O)COc2cccc3c2OC(C)(C)C3)c(C)c1 | 16 | -2 | 21 | nt | -5 | 1 | nt | nt | nt | nt | nt | nt | nt
CCCN1C(=O)/C(=C/c2nc3ccccc3c(=O)[nH]2)c2cc(C)ccc21 | -2 | 92* | 32 | 0 | 4 | -23 | nt | nt | 5 | 4 | 9 | 5 | 1
O=C(Nc1ccccc1C(F)(F)F)N1CCCCCC1 | -5 | -6 | -3 | 2 | -15 | 19 | nt | nt | nt | nt | nt | nt | nt
Cc1ccc(-c2cc(C(=O)N3CCCC3)no2)cc1 | 62* | 68* | -2 | 20* | 7 | 6 | 65* | 52* | -18 | 24 | 86* | 63* | 3
COc1cccc(OCc2cc(/C=N/Nc3ccc(C(=O)O)cc3)ccc2OC)c1 | 80* | 87* | 65* | 55* | 11 | -201 | 66* | 56* | 58* | 84* | 95* | 48 | 22
CC(=O)N1c2ccc(S(=O)(=O)N3CCCC3C(=O)Nc3ccc(C)cc3)cc2CC1C (stereo unspecified) | -13 | -7 | -6 | -2 | -5 | 1 | nt | nt | nt | nt | nt | nt | nt
O=C(c1ccc(F)cc1Cl)N(Cc1ccco1)C1CCS(=O)(=O)C1 (stereo unspecified) | 2 | -6 | nt | nt | -3 | 7 | nt | nt | nt | nt | nt | nt | nt
CN(C)c1ccc(/C=N/NC(=O)c2ccccn2)cc1 | 76* | 80* | 22 | 24* | 91* | -121 | 62* | 47* | 10 | 85* | 98* | 95* | 66*
CCNS(=O)(=O)c1ccc(Br)c(C(=O)OC(C)C(=O)NCC2CCCCC2)c1 (stereo unspecified) | 3 | -1 | nt | nt | 8 | -13 | nt | nt | nt | nt | nt | nt | nt
COc1ccc(C(=O)O/N=C(\N)c2ccccc2)cc1 | 97* | 97* | 67* | 25* | 100* | 23 | 43* | 79* | 99* | 100* | 103* | 98* | 98*
CCc1cc(C(=O)Nc2ncccc2O)sc1C | 40 | 66* | -3 | 43* | 67* | 1 | 53* | 43* | 52* | 53* | 86* | 81* | 63*
O=C(N/N=C/c1cccs1)c1n[nH]c2c1CCCC2 | 84* | 89* | 32 | 36* | 92* | 23 | 77* | 71* | 7 | 89* | 100* | 96* | 54*
COc1cc(SC)ccc1C(=O)Nc1ccc(Cl)cn1 | 87* | 14 | 6 | 26* | 96* | -7 | 90* | 84* | -1 | 0 | 2 | 0 | -3
Cc1c(NC(=S)N/N=C\c2ccccc2O)c(=O)n(-c2ccccc2)n1C | 8 | -2 | -16 | -2 | -1 | -212 | nt | nt | nt | nt | nt | nt | nt
CCN(CC)S(=O)(=O)c1ccc(N2CCCC2)c(NC(=O)CN2C(=O)NC3(CCCC3)C2=O)c1 | -2 | 6 | -1 | nt | 7 | -7 | nt | nt | nt | nt | nt | nt | nt
CC1CC(=Cc2ccc(N)cc2)C(=O)O1 (stereo unspecified) | nt | nt | nt | nt | nt | -96 | nt | nt | nt | nt | nt | nt | nt
CCCc1ccc(OCc2ccc(C(=O)O)o2)c(OC)c1 | 69* | 75* | 12 | 81* | 54* | 8 | 82* | 41* | 74* | 73* | 92* | 15 | 83*
CCN(CC)c1ccc(N=C2C=CC(=O)C=C2NC(C)=O)cc1 | nt | nt | nt | nt | nt | 28 | nt | nt | nt | nt | nt | nt | nt
COc1ccc(OCC(=O)Nc2nccs2)cc1 | 62* | 26 | 22 | 31* | 83* | 13 | 60* | 39* | 78* | 79* | 95* | 93* | 79*
COc1ccc2c(-c3cc4ccc(OCc5ccc(F)cc5)cc4oc3=O)cc(=O)oc2c1 | nt | nt | -13 | 4 | nt | -424 | nt | nt | nt | nt | nt | nt | nt
COc1ccccc1C(=O)NC(CCSC)C(=O)OCC(=O)N1CCCC1=O (stereo unspecified) | -8 | 7 | nt | nt | -6 | -2 | nt | nt | nt | nt | nt | nt | nt
Cc1cc(Nc2ccc(F)cc2)c2ccccc2n1 | nt | nt | nt | nt | nt | -64 | nt | nt | nt | nt | nt | nt | nt
Cc1ccc(C(=O)Nc2ccc3ncccc3c2)cc1 | 80* | 82* | 13 | 50* | 90* | 3 | 71* | 58* | 83* | 84* | 97* | 87* | 88*
SMILES | SENP8 block-1 | SENP6 inh | Platelet DG rel | HSP90 refold inh | SENP7 inh | SENP8 block-2 | HSP90 confirm | luciferase ctr | SENP8 confirm | SENP6 confirm | SENP7 confirm | Casp3 SENP sel | SENP luc ctr
COc1ccc(-c2nc(CS(=O)(=O)CC(=O)NC3CCC(C)CC3)c(C)o2)cc1 (stereo unspecified) | 2 | 3 | -6 | 2 | 11 | 20 | nt | nt | nt | nt | nt | nt | nt
COc1ccc(C(C(=O)NC2CCCC2)N(Cc2cccnc2)C(=O)c2snc(C(N)=O)c2N)cc1OC (stereo unspecified) | -9 | -3 | 9 | 0 | 1 | -270 | nt | nt | nt | nt | nt | nt | nt
O=C(NC1=NCCS1)C1COc2ccccc2O1 (stereo unspecified) | 64* | 82* | 19 | 79* | 85* | 21 | 92* | 81* | 77* | 76* | 95* | 94* | 85*
N/C(=N\N=C\c1ccc2c(c1)OCO2)c1nonc1N | 95* | 95* | 38 | 21* | 98* | 16 | 54* | 37* | 95* | 96* | 101* | 96* | 64*
O=C1C(Cl)=C(N2CCCCC2)C(=O)N1c1ccccc1Cl | 0 | -4 | -2 | 1 | -1 | 10 | nt | nt | nt | nt | nt | nt | nt
C/C(=N\NC(=O)c1n[nH]c2c1CCC2)c1cccs1 | 82* | 87* | 36 | 33* | 87* | 27 | 84* | 72* | 13 | 5 | -8 | 10 | 1
O=C(NCc1ccc(Cl)cc1)N1CCc2ccccc2C1 | -16 | -19 | -4 | -1 | -14 | 22 | nt | nt | nt | nt | nt | nt | nt
